Results as given in PubChem BioAssay (NCI).
Compounds without any hit were thinned out: in the full panel of roughly 83,000, 20% have a hit.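 Step 1: grow cells in 96-well plates. Step 2: add test compound at a single concentration. Step 3: incubate 48 h. Step 4: record percent growth.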 Unmarked numbers belong to inactive results. Calls of active or inactive are those of the source.

These molecules were tested on MDA-MB-435 melanoma (assay: NCI-60 one-dose screen, 48 h (100 = growth as untreated, 0 = no growth, -100 = all killed)). Settings: 10 µM unless noted.
Method: Growth inhibition of the MDA-MB-435 human Melanoma tumor cell line is measured as a screen for anti-cancer activity. Cells are grown in 96 well plates and exposed to the test compound for 48 hours. Compounds are tested at a single concentration, which is 10^-5 M for most compounds. The reported endpoint is percent growth (GI% or GIPRCNT), where numbers from 0 - 100% represent growth inhibition, and numbers from -100% - 0 represent cell death. For example, a value of 40 represents 60% growth inhibition. A value of 0 means no net growth occurred over the course of the experiment. A value of -40 indicates 40% of cells at the beginning of the experiment died by the end of the experiment. A value of -100 means all cells are dead at the end of the experiment.
NCI-60 Human Tumor Cell Lines Screen was performed using the standard one-dose NCI protocol, which is described in more detail at https://dtp.cancer.gov/discovery_development/nci-60/default.htm.
Compounds with GIPRCNT values below 10 were considered active. Activity score was based on GIPRCNT using the following formula: […]
Score is 0 for GIPRCNT values of 100 or above, 50 for GIPRCNT values of 0, and 100 for GIPRCNT values of -100.
For `COc1ccc(N2CCC(=S)NC2=S)cc1`, the growth was 96.3%. In the case of `Cc1ccc(/C=C/C(=O)Nc2ncc(Cc3ccc(F)cc3)s2)o1`, the growth is reported as -25.9% (active). `CCN1C(=O)N(CC)C2C1NN=c1s/c(=C3\C(=O)N(CCC(C)C)c4ccccc43)c(=O)n12` (stereo not given) was tested, and the growth was -31.3% (active). With `COc1ccc2nc(Cl)c(/C=C3\CC(c4ccccc4)=NN(c4ccccc4)C3=O)cc2c1` the growth was 90.3%. `Cc1cn(-c2cc(NC(=O)c3cncc(C#Cc4c(N)ncc5ccc(F)cc45)c3)cc(C(F)(F)F)c2)cn1` gave a growth of 36.6%. With `O=C(/C=C/c1ccc(Oc2ccc(Br)cc2)cc1)c1ccc(Br)cc1` the growth was 93%. With `CCn1c(-c2cc3c([nH]c4ccccc43)c(-c3cccc(O)c3)n2)n[nH]c1=S` the growth was -24.2% (active). With `O=c1nc(-c2ccccc2)c2cc(-c3ccc(C(F)(F)F)nc3)ccc2[nH]1` the growth was 104%. `COc1ccc2c(c1)c(-c1nc(-c3c[nH]c4ncccc34)cs1)cn2CCCN1CCOCC1` was tested, and the growth was 47%. For `COc1ccc(Oc2nc(Nc3ccc(N4CCOCC4)cc3)ncc2NC(=O)Nc2cc(OC)cc(OC)c2)cc1`, the growth was 6.76% (active). For `C=C1C(=O)O[C@H]2[C@H]1CC/C(CNC(=O)c1c[nH]c3ccc(F)cc13)=C\CC[C@@]1(C)O[C@@H]21`, the growth was 3.64% (active). `CCOc1c(OC)cc2c(c1O)C(=O)N[C@@H]1[C@@H](O)[C@@H](O)[C@H](O)C[C@@H]21` showed a growth of 108%. In the case of `Nc1nc2c(c3ncccc13)C(c1cccc(Cl)c1)Cc1ncccc1-2` (stereo not given), the growth is reported as -57.9% (active). With `COc1ccc(C(=S)N2CCN(c3ccc(Cl)cc3)CC2)cc1` the growth was 120%. `CCOC(=O)CC1CSC(Nc2ccccc2)=N1` (stereo not given) was tested, and the growth was 105%. `Oc1ccc(/C=C/c2ccc(O)cc2)cc1` was tested, and the growth was 52.8%. Molecule `C[C@H](CCCC(=O)NCC#CCN1CCN(C)CC1)[C@H]1CC[C@H]2[C@@H]3CC[C@@H]4CC(=O)CC[C@]4(C)[C@H]3CC[C@]12C` has a growth of 95.5%. Molecule `Cc1ccc(C(=O)Nc2cccc(C#Cc3cccc4[nH]nc(N)c34)c2)cc1C(F)(F)F` has a growth of 62.4%. `C#CCNC(=O)[C@]1(C)CCC[C@@]2(C)[C@H]1CC=C1C=C(C(C)C)CC[C@@H]12` gave a growth of 104%. For `Cc1ccc(N2C(=O)CCC2=O)cc1`, the growth was 102%. Work on `CC1(C)CC2=C3C=C[C@@H]4[C@@]5(C)CCC(=O)C(C)(C)[C@@H]5CC[C@@]4(C)[C@]3(C)CC[C@@]2(C(=O)O)C[C@H]1O` yielded a growth of 27.1%. In the case of `CC1=CCC(OC(=O)C(C)(C)CC(O)(C(C)O)C(O)C2(C)C=CC(Cc3ccc(C(C)C)cc3)(C(C)C)CC2)(C(C)C)CC1` (stereo not given), the growth is reported as 94.1%. Molecule `N#C/C(=C\C=C\c1ccc(-c2cc(Cl)ccc2Cl)o1)c1nc2ccccc2s1` has a growth of 102%. `C=C(C)[C@@H]1CCC[C@]2(C(=O)O)CC[C@]3(C)[C@@H](CC[C@@H]4[C@@]5(C)C/C(=C/c6ccncc6)C(=O)C(C)(C)[C@@H]5CC[C@]43C)[C@@H]12` showed a growth of 19.8%. With `COc1ccc(CCN2C(=O)/C(=C/c3ccc(C4Oc5ccccc5C5CC(c6ccccc6)=NN54)cc3)SC2=S)cc1` (stereo not given) the growth was 104%. For `COC1=C(C)C(=O)N2[C@@H]1[C@H](c1ccccc1)OC21C=CC(=O)C=C1`, the growth was -48.8% (active). For `Cn1c(=O)c2[nH]c(SCC(=O)Nc3ccc(C(=O)/C=C/c4ccccc4Cl)cc3)nc2n(C)c1=O`, the growth was 92%. In the case of `Clc1c(Cl)[n+](Cc2ccc3ccccc3c2)cn1Cc1ccc2ccccc2c1`, the growth is reported as -31.4% (active). `Nc1ncnc2c1N=C(c1ccc3c(c1)OCO3)CC(c1cccc(Nc3ccnc4cc(C(F)(F)F)ccc34)c1)N2` (stereo not given) was tested, and the growth was 92.6%. `CCCCCCCCCCCCCCCCCCOc1ccccc1CC(=O)NCC[N+]1(C)CCCCC1` showed a growth of 60.5%. With `N#C/C(=C\c1cn(Cc2ccccc2)c2ccccc12)C(=O)Nc1ncc(Cc2ccccc2Cl)s1` the growth was -15.1% (active). `O=C(O)/C=C/C(=O)Nc1cccc(Cn2nnc3cc(Cl)c(Cl)cc32)c1` showed a growth of 106%. Molecule `CCOC(=O)c1c(C)nc2ccccc2c1/C=C/c1cccs1` has a growth of 88.7%. For `O=C(Oc1ccc(CCl)cc1)c1ccccc1`, the growth was -88.7% (active). For `Cc1ccc(CNc2c3ccccc3nc3ccccc23)cc1`, the growth was 31.2%. `CCN1CCN(CC(=O)Nc2nc3ccc(NCc4ccc(F)cc4)cc3s2)CC1` showed a growth of 93.4%. Work on `Cc1ccc(/C=C/C(=O)c2ccc(-n3cc(CN4CCN(c5cc6c(cc5F)c(=O)c(C(=O)O)cn6C5CC5)CC4)nn3)cc2)cc1` yielded a growth of 77.4%. With `Nc1nc(N)c(N=Nc2ccccc2)c(-c2ccccc2)n1` the growth was 73.1%. Molecule `C#CCO[C@H]1CC(CC#C)(CC#C)C(=O)[C@@H]2[C@H]1[C@H]1C[C@@H]3[C@@]4(C)CCC[C@@](C)(C(=O)OC)[C@@H]4CC[C@@]23C=C1C(C)C` has a growth of 100%. `COc1cc(C2C(C(=O)OCc3ccccc3)=C(C)NC(C)=C2C(=O)OCc2ccccc2)cc(OC)c1OC` was tested, and the growth was 27.3%.
